This note sets out measurements from paper PMC10726135, “HNF4α isoforms regulate the circadian balance between carbohydrate and lipid metabolism in the liver”.

Over roughly 18,000 sequences, “log2 normalized intensity” has its median near 0.39; the highest 2% begin near 6.6. The entries come from a sample that favours the highest values as a whole.

The target of this assay is T1, HNF4alpha2 (COS-7 nuclear extract) (Homo sapiens, UniProt P41235 1-474).
T1 sequence: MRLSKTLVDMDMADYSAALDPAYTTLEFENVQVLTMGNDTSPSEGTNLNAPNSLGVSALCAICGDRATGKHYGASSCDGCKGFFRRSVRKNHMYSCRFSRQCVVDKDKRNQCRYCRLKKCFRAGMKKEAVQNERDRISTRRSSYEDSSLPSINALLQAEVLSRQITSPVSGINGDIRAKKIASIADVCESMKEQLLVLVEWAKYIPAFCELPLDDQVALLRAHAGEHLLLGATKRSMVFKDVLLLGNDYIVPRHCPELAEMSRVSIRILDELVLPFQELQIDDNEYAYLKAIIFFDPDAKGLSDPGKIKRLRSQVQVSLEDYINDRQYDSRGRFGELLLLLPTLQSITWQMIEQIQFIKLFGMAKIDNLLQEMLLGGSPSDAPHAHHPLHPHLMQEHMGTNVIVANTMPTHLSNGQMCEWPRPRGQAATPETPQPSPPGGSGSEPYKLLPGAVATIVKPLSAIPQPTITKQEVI
Nature of the assay: protein-binding microarray; COS-7 nuclear extract on double-stranded Agilent 4x180k PBM; binding buffer, salt, pH and temperature not given in the material; high values mean tight binding. The settings on record: chain copies: 2; label: 3' end of strand 1 on the slide; dsDNA, one strand shown. In short, it runs like this: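 Binding signal is the background-corrected, normalized gProcessedSignal calculated by Agilent software. It was measured by applying nuclear extracts of COS-7 cells transiently transfected with a human HNF4α isoform expression vector to a custom Agilent SurePrint G3 4x180k array of ~44,000 double-stranded ~60-nt test sequences in quadruplicate, then imaging bound HNF4α on an Agilent G2565CA scanner at 2-µm resolution.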
As for “GGCAGATATGAAAGAGCCATGGACTGCTGAGCCTAGGGAGATTAGAGTATCGGTCGA”, the binding signal was determined as -0.302 log2 normalized intensity.

For “TTTGGACTTTGGACTTGGGACTTTCGAGTTGCCTAGGGAGATTAGAGTATCGGTCGA”, the binding signal was determined as 7.8 log2 normalized intensity.

Consider “GTAGTGGGGAGGGCATGGACTTTGGAATTAGCCTAGGGAGATTAGAGTATCGGTCGA”, for which the binding signal was found to be 7.37 log2 normalized intensity.

“ACCGACCTTTGGTTCCTGAACTCAAACCCCGCCTAGGGAGATTAGAGTATCGGTCGA”: the binding signal was 2.57 log2 normalized intensity.

Take “GTCCACACATTCCTAGACCTTTGACCTTTAGCCTAGGGAGATTAGAGTATCGGTCGA”: the binding signal stood at 8.13 log2 normalized intensity.

As to “TTTAAAAACTTATCTTGTGACCTTTGACTCGCCTAGGGAGATTAGAGTATCGGTCGA”, the binding signal was 8.33 log2 normalized intensity.

As to “TGGGGTCTCGCTGCTTCGGCCTTTGACCTCGCCTAGGGAGATTAGAGTATCGGTCGA”, the binding signal amounted to 7.94 log2 normalized intensity.

As for “TATTTAGACTCAGCATGTCTTCTGACCTTTGCCTAGGGAGATTAGAGTATCGGTCGA”, the binding signal is 6.51 log2 normalized intensity.

With “CGCCCCCCAGCGGAAGTCCAGTGGTGTCTTGCCTAGGGAGATTAGAGTATCGGTCGA”, the binding signal came to 3.33 log2 normalized intensity.

On to “GGAGAGAGTTTGGCCCCAGTTCCCATGGACGCCTAGGGAGATTAGAGTATCGGTCGA”, for which the binding signal was 1.18 log2 normalized intensity.

For “GGCTAGGGCAAAGATCAAACATACAGTAAAGCCTAGGGAGATTAGAGTATCGGTCGA”, the binding signal is 1.77 log2 normalized intensity.

Regarding “TCTTAACATCAGAAGTTGGACTTTGTACATGCCTAGGGAGATTAGAGTATCGGTCGA”, the binding signal came to 9.62 log2 normalized intensity.

Take “AAGAAGGTTTACTCAAGCAAAAAGTTTGGAGCCTAGGGAGATTAGAGTATCGGTCGA”: the binding signal is 0.467 log2 normalized intensity.

Turning to “GACCTTGTTTTCAATGACTACCTGTTACCCGCCTAGGGAGATTAGAGTATCGGTCGA”, the binding signal was 1.45 log2 normalized intensity.

For “TCTGTGTGTATGTGTGTGTACACATTGATAGCCTAGGGAGATTAGAGTATCGGTCGA”, the binding signal was found to be 2.42 log2 normalized intensity.

Consider “GGACTTTGGCCTTACTTGGCCTGTTTGCTGGCCTAGGGAGATTAGAGTATCGGTCGA”, for which the binding signal came to 5.51 log2 normalized intensity.

“AGCAAACACAAACTATGACCTTTGAAACTTGCCTAGGGAGATTAGAGTATCGGTCGA”: the binding signal came to 7.13 log2 normalized intensity.

Take “ACACCGTATCATCAAACCTGTTATTTGCGCGCCTAGGGAGATTAGAGTATCGGTCGA”: the binding signal came out at 1.25 log2 normalized intensity.

Consider “AGTATCATGTTGGCATTCCAGGATGAAGGAGCCTAGGGAGATTAGAGTATCGGTCGA”, for which the binding signal amounted to 0.674 log2 normalized intensity.

As to “GGTCAAAGGTCAGTTTCTTTAAGACAAGTGGCCTAGGGAGATTAGAGTATCGGTCGA”, the binding signal worked out at 5.53 log2 normalized intensity.

Turning to “ATCCCCTCCTGGACTTTGGTCTCATGGGCCGCCTAGGGAGATTAGAGTATCGGTCGA”, the binding signal is 6.4 log2 normalized intensity.

As for “AAGGGCTGAGGTTAAAGTCCACATTCTTTAGCCTAGGGAGATTAGAGTATCGGTCGA”, the binding signal is 5.76 log2 normalized intensity.

Take “TCTTTCAGTGTTGACCTTTGAACATTTCTTGCCTAGGGAGATTAGAGTATCGGTCGA”: the binding signal is 8.04 log2 normalized intensity.

“TTTCATCTTCTTAGCCTTTGAACCCCACACGCCTAGGGAGATTAGAGTATCGGTCGA”: the binding signal was found to be 4.78 log2 normalized intensity.

On to “TTCATTCTTTAAGGACCACATCAAAGGTCAGCCTAGGGAGATTAGAGTATCGGTCGA”, for which the binding signal came to 4.7 log2 normalized intensity.

As for “TCCCCACCCCCAACTTCCCCAACCCTTGCAGCCTAGGGAGATTAGAGTATCGGTCGA”, the binding signal was found to be 6.3 log2 normalized intensity.

With “GGCATTAATTCTTCTTTGAAAGTTTGGTGGGCCTAGGGAGATTAGAGTATCGGTCGA”, the binding signal came to 2.23 log2 normalized intensity.

Turning to “GGTGAAATAGCTGAACTATTTAAGGCCTTTGCCTAGGGAGATTAGAGTATCGGTCGA”, the binding signal came to 0.822 log2 normalized intensity.

For “TATGACCAGTGTGTTGTGCTGACCTCCTGTGCCTAGGGAGATTAGAGTATCGGTCGA”, the binding signal worked out at 3.19 log2 normalized intensity.

For “CAAAGCCCCTTTCCACTCTACCGTCCTCCCGCCTAGGGAGATTAGAGTATCGGTCGA”, the binding signal is 1.91 log2 normalized intensity.

For the sequence “AGGAATGAGACATGAATCCATCCCACCTCAGCCTAGGGAGATTAGAGTATCGGTCGA”, the binding signal is -0.775 log2 normalized intensity.

For “TCTCTCCCTCCTCCTTTTTTTCCCCTCCCTGCCTAGGGAGATTAGAGTATCGGTCGA”, the binding signal came out at 4.61 log2 normalized intensity.

Regarding “TTCCACTGACTTGCAACCTTTGCCCTGTTGGCCTAGGGAGATTAGAGTATCGGTCGA”, the binding signal was determined as 6.31 log2 normalized intensity.

On to “CCTGCCTCTCCTCTGAGCTTCATCCTGACCGCCTAGGGAGATTAGAGTATCGGTCGA”, for which the binding signal turned out to be 1.62 log2 normalized intensity.

Turning to “TGTCCAGCACACCTTTTTTTCATGCAAATTGCCTAGGGAGATTAGAGTATCGGTCGA”, the binding signal amounted to 0.631 log2 normalized intensity.

With “ATGACCTTTGACTGAGATGGGAGCAGTGCTGCCTAGGGAGATTAGAGTATCGGTCGA”, the binding signal was 2.23 log2 normalized intensity.

For “TGCTAGAGTACTTGGACTTTAACCTTTAGAGCCTAGGGAGATTAGAGTATCGGTCGA”, the binding signal was determined as 9.24 log2 normalized intensity.

Regarding “AACTTTGTTTGAGTTCCAAAGTCCATGTTCGCCTAGGGAGATTAGAGTATCGGTCGA”, the binding signal was 6.61 log2 normalized intensity.

Regarding “CCCAGATATCTCTGGTAAACAGCTGACAATGCCTAGGGAGATTAGAGTATCGGTCGA”, the binding signal was -0.967 log2 normalized intensity.

As for “AAGTGGTATCCTGCAGTCAGTCTGATTGGTGCCTAGGGAGATTAGAGTATCGGTCGA”, the binding signal was 0.556 log2 normalized intensity.

Take “CACCTTCAGTCACACTGTTTGCGCAAACTAGCCTAGGGAGATTAGAGTATCGGTCGA”: the binding signal stood at -0.824 log2 normalized intensity.

Take “CACAGGTAAACATTTGCCTTTAGGGCCCCCGCCTAGGGAGATTAGAGTATCGGTCGA”: the binding signal was 2.56 log2 normalized intensity.

Take “TTCCAAAGGTCACCCGTATTCCTTAGCTTAGCCTAGGGAGATTAGAGTATCGGTCGA”: the binding signal was found to be 1.6 log2 normalized intensity.

Take “CCTCTTGCGTGTTATCTATGGAACATGGACGCCTAGGGAGATTAGAGTATCGGTCGA”: the binding signal amounted to 2.24 log2 normalized intensity.

For “TGACTACCAGGTTCTGTACTTTGGAACCTGGCCTAGGGAGATTAGAGTATCGGTCGA”, the binding signal was 6.78 log2 normalized intensity.

Turning to “TGTGGGCCTCACACCCTCTAGGGTAGATAAGCCTAGGGAGATTAGAGTATCGGTCGA”, the binding signal is -0.451 log2 normalized intensity.

As to “CTGGGATGAGATACCCATTCACATGACCTTGCCTAGGGAGATTAGAGTATCGGTCGA”, the binding signal turned out to be 3.29 log2 normalized intensity.

Regarding “TTGTATGTCCAAGGGTCACTCGACATTCATGCCTAGGGAGATTAGAGTATCGGTCGA”, the binding signal is 3.02 log2 normalized intensity.

In the case of “TGGTTAGGTATTTTAAGTCACCAGATGAGAGCCTAGGGAGATTAGAGTATCGGTCGA”, the binding signal was 0.217 log2 normalized intensity.

On to “CAGAACAAAGTCCAGTAAGGACAGTTCCAGGCCTAGGGAGATTAGAGTATCGGTCGA”, for which the binding signal was 2.29 log2 normalized intensity.

As to “GCCACCCCCGTTAATTTCTAACCAATGCAGGCCTAGGGAGATTAGAGTATCGGTCGA”, the binding signal is 0.623 log2 normalized intensity.

Regarding “CTGGTCGACCTCCCCGTCACCCTCCCCGCCGCCTAGGGAGATTAGAGTATCGGTCGA”, the binding signal worked out at 6 log2 normalized intensity.

On to “AATTTTCTCTGTATACTTGTCTTATCAGCAGCCTAGGGAGATTAGAGTATCGGTCGA”, for which the binding signal amounted to 0.598 log2 normalized intensity.

In the case of “GATATTTAACCTTTGATCTGTAAGCTCTCTGCCTAGGGAGATTAGAGTATCGGTCGA”, the binding signal came out at 4.61 log2 normalized intensity.

As to “CCCTCCCCTCCCCCCACTCAAAATAGGAGTGCCTAGGGAGATTAGAGTATCGGTCGA”, the binding signal was 4.52 log2 normalized intensity.

For the sequence “TGAACAATTGATTTATAGCCTTTTTGCCCAGCCTAGGGAGATTAGAGTATCGGTCGA”, the binding signal was determined as 1.29 log2 normalized intensity.

Turning to “TCTACCTGACCTCCCAAAATTCTTCACATAGCCTAGGGAGATTAGAGTATCGGTCGA”, the binding signal came to -0.0778 log2 normalized intensity.

Turning to “TACTGGGGATGGACTTTGGCCCTCAGCCCAGCCTAGGGAGATTAGAGTATCGGTCGA”, the binding signal came out at 8.56 log2 normalized intensity.

“CTACAGGGTATGAATTTAACCTTTGCTCTCGCCTAGGGAGATTAGAGTATCGGTCGA”: the binding signal came to 6.87 log2 normalized intensity.

Consider “ATCCTGCAGTTCCTGATCTTTGACCTGGAGGCCTAGGGAGATTAGAGTATCGGTCGA”, for which the binding signal turned out to be 5.61 log2 normalized intensity.

Take “TGTCTCCAGAAATCAACCTTTGATCGTTTGGCCTAGGGAGATTAGAGTATCGGTCGA”: the binding signal came out at 5.83 log2 normalized intensity.

On to “GAATCTACAGAATTCTCATGGAGGACTTTGGCCTAGGGAGATTAGAGTATCGGTCGA”, for which the binding signal came to 2.77 log2 normalized intensity.
